Assay outcomes as filed in PubChem.
The list is not random: actives were taken first. Their share in the collection is about 1.3%.
IDE cell inh: human IDE inhibitors in live cells, primary screen, fluorescence polarization, HEK cells, FAbetaB substrate; Insulin-degrading enzyme (Homo sapiens), P14735; FAbetaB cleavage; inhibition, % at 5.59 µM; hit rate 0.41% among 320,000; AID 434962, 2010;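 active = percent inhibition above the average of all tested compounds plus 3 SD, set per screening campaign, cut at about 16% in these data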;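 note: IDE supplied by intact live HEK cells; FP after avidin binding of uncleaved biotin substrate so inhibition keeps polarization high; 0% = DMSO wells and 100% = 60 µM reference IDE inhibitor Ii1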
PKA-R1A activ: activators of PKA-R1A holoenzyme, primary screen, biochemical, fluorescence polarization, Cy5-IP20, bovine R1A, mouse PKAc. cAMP-dependent protein kinase type I-alpha regulatory subunit (Bos taurus) + …. PKA-R1A dissociation; scaled: DMSO 0%, 113 µM cGMP 100%. activation, % at 11.4 µM. hit rate 0.083% among 340,000. AID 504707, 2011;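 active = percent activation above the mean of all tested compounds plus 3 SD, cut at about 19% in these data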;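 note: higher means more PKAc released from R1A so a rise in polarization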
PKA-R2B activ: activators of PKA-R2B holoenzyme, primary screen, biochemical, fluorescence polarization, Cy5-IP20, human; PKA-R2B holoenzyme dissociation; R2B truncated from residue 108, S112A mutant; 0% DMSO only, 100% 113 µM cGMP; activation, % at 11.4 µM; hit rate 0.079% among 340,000;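 active = activation above a cutoff set at the mean over all compounds plus 3 SD, cut at about 18% in these data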;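 note: higher means more holoenzyme dissociation and a rise in polarization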
IDE cell activ: human IDE activators in live cells, primary screen, fluorescence polarization, HEK cells, FAbeta-B substrate | Insulin-degrading enzyme (Homo sapiens), P14735 | FAbeta-B cleavage; 0% vehicle, 100% cell-free pure enzyme wells | activation, % at 5.96 µM | hit rate 0.073% among 340,000 | AID 493087, 2011;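 active = activation above the mean of all tested compounds plus 3 SD, set per screening campaign, cut at about 17% in these data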
Rin1-Abl PPI inh: inhibitors of Rin1-Abl protein binding, primary screen, biochemical, TR-FRET; inhibition, % at 7.35 µM; hit rate 0.4% among 360,000; Tyrosine-protein kinase ABL1 (Homo sapiens) + Ras and Rab interactor 1 (Homo sapiens), …; in the data active = inhibition above about 5%, passing the limit was not always enough
eLon inh: inhibitors of E. coli Lon protease, primary screen, biochemical, fluorescence polarization | purified E. coli Lon protease | inhibition, % at 7.94 µM | hit rate 0.42% among 360,000; in the data active = inhibition above about 13%, passing the limit was not always enough;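 note: 0% = enzyme with probe and DMSO and 100% = no enzyme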
Target sequence (P0A9M0 whole entry, looked up): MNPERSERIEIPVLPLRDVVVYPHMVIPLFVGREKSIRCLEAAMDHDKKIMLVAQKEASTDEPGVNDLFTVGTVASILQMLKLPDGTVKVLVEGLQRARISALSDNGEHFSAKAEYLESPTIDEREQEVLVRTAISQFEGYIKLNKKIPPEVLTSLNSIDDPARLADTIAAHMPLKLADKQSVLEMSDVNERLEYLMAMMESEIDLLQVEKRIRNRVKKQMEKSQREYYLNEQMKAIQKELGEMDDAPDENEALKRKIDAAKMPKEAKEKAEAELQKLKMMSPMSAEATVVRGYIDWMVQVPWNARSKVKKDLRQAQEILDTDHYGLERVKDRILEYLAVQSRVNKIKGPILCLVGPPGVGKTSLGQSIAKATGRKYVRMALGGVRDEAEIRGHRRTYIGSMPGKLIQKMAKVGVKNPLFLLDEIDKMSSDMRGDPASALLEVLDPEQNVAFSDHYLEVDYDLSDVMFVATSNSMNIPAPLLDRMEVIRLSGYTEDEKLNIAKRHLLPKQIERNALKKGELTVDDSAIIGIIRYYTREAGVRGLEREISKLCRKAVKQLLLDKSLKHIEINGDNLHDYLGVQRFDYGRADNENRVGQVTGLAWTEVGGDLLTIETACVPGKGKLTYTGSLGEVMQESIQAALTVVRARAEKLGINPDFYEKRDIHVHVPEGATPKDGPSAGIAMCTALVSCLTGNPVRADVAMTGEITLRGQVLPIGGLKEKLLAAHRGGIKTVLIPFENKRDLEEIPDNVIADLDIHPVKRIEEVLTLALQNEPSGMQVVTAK
IDE inh confirm: human IDE inhibitors in live cells, confirmation, fluorescence polarization, HEK cells, FAbetaB substrate; shares compounds with IDE cell inh; FAbetaB cleavage; inhibition, % at 5.59 µM; hit rate 51% among 1,200;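 active = mean inhibition across triplicate wells above the cutoff set by the earlier primary insulin-degrading enzyme screen, cut at about 16% in these data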;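 note: 0% = DMSO wells and 100% = 60 µM reference IDE inhibitor Ii1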
HEK cytotox: cytotoxicity in HEK cells, cytotoxicity control for IDE inhibitor project, cell-based, luminescence. shares compounds with IDE cell inh. HEK293 cytotoxicity, ATP luminescence. inhibition, % at 5.59 µM. hit rate 28% among 1,200. AID 449730, 2010; in the data active = inhibition above about 22%;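 note: 0% = vehicle wells and 100% = reference cytotoxic drug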
IDE FP artifact: fluorescent or optically active artefacts, dose response, artefact control for IDE inhibitor project, biochemical, fluorescence polarization; 30 tested, under 10 active; FP counterscreen for fluorescent artifacts, IDE probe project; shares compounds with IDE cell inh; IC50, µM; call rule not given here
* hit, by the source's call; x = no result shown.

SMILES | IDE cell inh | PKA-R1A activ | PKA-R2B activ | IDE cell activ | Rin1-Abl PPI inh | eLon inh | IDE inh confirm | HEK cytotox | others
N#CC1=C(S)N(c2ccc(F)cc2)C2(CCCCC2)NC1=O | -3 | 5 | 2 | -2 | 0 | -4 | x | x
CCOc1ccc(N2C(=O)CC(Cc3cc(C)cc(C)c3)C2=O)cc1 (stereo unspecified) | x | -2 | 9 | 2 | 2 | -6 | x | x
COc1ccccc1Nc1ccc(NC(=O)c2cccc([N+](=O)[O-])c2C)cc1 | 17* | -3 | -4 | 0 | 2 | 8 | 5 | 39*
Clc1cccc(-c2nnc(SCc3nc4ccccc4[nH]3)n2-c2ccccc2)c1 | x | x | x | x | x | x | x | x | IDE FP artifact=>55
C/C=C/C=C/C(=O)N1CC[C@]23c4ccccc4N[C@H]4N(C)c5cccc6c5[C@]42CCN([C@H]6C2OC2(C)C)[C@H]13 (stereo partly specified) | -1 | -2 | 4 | -2 | -1 | 3 | x | x
COC(=O)c1ccccc1NC(=O)CSc1nnc(C(CO)NC(=O)c2ccccc2Cl)n1C (stereo unspecified) | 2 | -4 | -8 | 2 | 2 | 0 | x | x
CCCCn1c(SCC(=O)N2CCN(c3ccccc3)CC2)nc2ccsc2c1=O | 21* | -1 | -6 | -14 | -2 | 4 | 6 | 19
CC(C)CC1NC(=O)N(CCCCN2C(=O)c3ccccc3C2=O)C1=O (stereo unspecified) | 2 | 7 | 11 | 4 | 1 | -4 | x | x
Cn1cc(/C=C/c2cc[n+](C)cc2)c2cc(Cl)ccc21 | 38* | 9 | 5 | -12 | -86 | -287 | 62* | 81*
CCn1c(-c2ccc(C)cc2)nn(CC(=O)NCCc2ccccc2)c1=S | -1 | -10 | 2 | 7 | -3 | 3 | x | x
O=C(Nc1cccc(C(F)(F)F)c1)c1csc(Cc2cccc(C(F)(F)F)c2)n1 | x | x | x | x | x | x | x | x | IDE FP artifact=>55
NNC(=O)/C(=C\c1ccc(Br)cc1)NC(=O)c1cccs1 | 17* | 1 | -8 | 8 | 1 | 3 | 7 | 8
CC(OC(=O)C1CCN(c2ccc(C(F)(F)F)cn2)CC1)C(=O)Nc1ccc(S(N)(=O)=O)cc1 (stereo unspecified) | 18* | -14 | -1 | -16 | -1 | 0 | 6 | 5
CC(C)c1ccc(C2C3CSCC=C3C(C#N)=C(N)C2(C#N)C#N)cc1 (stereo unspecified) | 13 | x | x | x | x | x | x | x
CCCCCCN1C=CC=C/C1=C\C=C(C#N)C#N | 25* | x | x | x | -10 | -75 | 35* | 13
CSC1=NSC2=NC(=O)/C(=C\c3coc4ccccc4c3=O)C(=N)N12 | 43* | 4 | -3 | -63 | -5 | -360 | 46* | 6
COc1ccc(OC)c2c1C(=O)c1ccccc1C2=O | -7 | x | x | x | x | x | x | x
O=C(NCCc1ccccc1)c1cccc(NC(=O)C2CCCCC2)c1 | x | -6 | -12 | 1 | -3 | 8 | x | x
COc1nc(=O)n(C2C=CC(=O)O2)cc1F (stereo unspecified) | x | 4 | -12 | x | -3 | -13 | x | x
O=C(Nc1ccc(-c2cn3ccsc3n2)cc1)c1ccc(F)c(S(=O)(=O)N2CCOCC2)c1 | 21* | 2 | -8 | -10 | -3 | 7 | 6 | 58*
